Reference: publication PMC5540273 (PLoS ONE, 2017)
“And” between values parts separate entries of the source, which are not always exact repeats. Identical values can stand only once.

Tested on: PIK3CB
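Further: kd values determined as follow-up on hits from a single-replicate KINOMEscan panel screen.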

| SMILES | Kd |
| --- | --- |
| CSc1nn2c(=O)cc(N3CCOCC3)nc2n1Cc1cccc(C(F)(F)F)c1C [GSK2363608] | 0.48 nM and 0.26 nM |
| O=c1cc(N2CCOCC2)nc2n(Cc3cccc(Cl)c3Cl)ccn12 [GSK2286295] | 3.5 nM |
| CS(=O)(=O)c1ccc(-c2c(-c3ncn[nH]3)sc(N3CCOCC3)c2C#N)cc1 | 77 nM |
| Cc1c(Cn2ccn3c(=O)cc(N4CCOCC4)nc23)cccc1C(F)(F)F [GSK2289044] | 1.5 nM |

Tested on: PIK3CD

| SMILES | Kd |
| --- | --- |
| CSc1nn2c(=O)cc(N3CCOCC3)nc2n1Cc1cccc(C(F)(F)F)c1C [GSK2363608] | 64 nM and 47 nM |
| O=c1cc(N2CCOCC2)nc2n(Cc3cccc(Cl)c3Cl)ccn12 [GSK2286295] | 79 nM |
| Cc1ccc(C(=O)Nc2ccc(Nc3ccnc4cc(-c5ccccn5)ccc34)cc2O)cc1.Cl [GW440146] | > 10000 nM |
| Cc1c(Cn2ccn3c(=O)cc(N4CCOCC4)nc23)cccc1C(F)(F)F [GSK2289044] | 170 nM |

Tested on: T1, PIK4CB
T1 construct: gene PI4KB

| SMILES | Kd [nM] |
| --- | --- |
| Cl.NC(=O)c1cccc(Nc2nccc(Nc3ccc(Oc4cccc(Cl)c4)c(Cl)c3)n2)c1 [GW659008] | > 10000 |
| CS(=O)(=O)c1ccc(-c2nc3n(c2-c2ccncc2)CCC3)cc1 [SKF-105942] | > 10000 |
| Cc1cc(N2Cc3ccccc3C2)nc(Nc2ccc(S(=O)(=O)N3CCOCC3)cc2)n1.Cl [GSK1669917] | > 10000 |

Tested on: PIKFYVE

| SMILES | Kd [nM] |
| --- | --- |
| Cc1cccc(-c2nc(Nc3ccc4[nH]ncc4c3)c3ccccc3n2)n1 [GW857175] | 700 |
| COc1ccc2nc(-c3cccc(C)n3)nc(Nc3ccncc3)c2c1 [GSK204919] | 1200 |
| O=C(Nc1n[nH]c2cc(-c3cccc(F)c3F)ccc12)C1CC1 [SB-733894] | > 10000 |
